The list is not random: actives were taken first. Their share in the collection is about 3.4%.
FBW7 activator – human FBW7 E3 ligase activation, primary screen; Q969H0; AlphaScreen FBW7–phospho-cyclin E peptide binding, activator screen; normalized activity (activation), % at 26.1 µM; 0.13% of 650,000 active; AID 1259310; in the data active = normalized activity above about 1.9%;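 also: purified mutant Fbw7 with reduced substrate affinity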
MITF inh – human MITF inhibition, primary screen; AlphaScreen MITF homodimerization, bead proximity signal; 0.91% of 650,000 active; O75030; inhibition, % at 2.6 µM; in the data active = inhibition above about 50%;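 also: 0% = vehicle wells with protein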
TEAD-YAP block – TEAD-YAP interaction inhibition; inhibition, % at 9.12 µM; AID 1259422; 1.4% of 640,000 active; HEK-TIYL cells, TEAD-Gal4/YAP UAS-luciferase luminescence; in the data active = inhibition above about 32%;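 also: 0% = median of test compound wells and 100% = reference inhibitor wells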
GPR151 ag – human GPR151 activation; PathHunter beta-arrestin GPR151 cells, luminescence; activation, % at 11.2 µM; 1% of 650,000 active; AID 1508602; in the data active = activation above about 4.9%;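 also: 0% = median of compound wells and 100% = cells with positive control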
Target sequence (Q8TDV0 whole entry, looked up): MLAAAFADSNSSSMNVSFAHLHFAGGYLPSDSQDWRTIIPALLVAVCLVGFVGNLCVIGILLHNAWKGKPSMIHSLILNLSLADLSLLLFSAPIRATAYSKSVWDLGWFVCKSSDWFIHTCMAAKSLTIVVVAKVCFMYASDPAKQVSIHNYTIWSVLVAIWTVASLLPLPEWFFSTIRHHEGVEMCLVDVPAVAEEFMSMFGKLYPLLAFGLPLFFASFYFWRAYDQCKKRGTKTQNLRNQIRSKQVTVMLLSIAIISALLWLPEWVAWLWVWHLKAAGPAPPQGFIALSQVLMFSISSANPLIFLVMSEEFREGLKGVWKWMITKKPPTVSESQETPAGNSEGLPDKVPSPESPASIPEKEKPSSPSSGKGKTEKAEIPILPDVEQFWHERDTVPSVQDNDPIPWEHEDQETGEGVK
GPR151 confirm – confirmation of human GPR151 activators. shares compounds with GPR151 ag. GPR151 PathHunter beta-arrestin cells, luminescence, 90 min; % of EA-reagent control over plate median. activation, % at 11.2 µM. 6,700 tested, under 10 active. AID 1508609;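 active = mean percent activation across replicates above the confirmation screen cutoff of 4.91%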
GPR119 ag – GPR119 activation, counter-screen for GPR151 activators. 0.3% of 6,700 active. GPR119 PathHunter beta-arrestin cells, luminescence, 90 min; 0 = compound-well median, 100 = enzyme-acceptor control. shares compounds with GPR151 ag. activation, % at 11.2 µM;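 active = mean percent activation in the counterscreen above 29.09%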;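 also: counterscreen on off-target GPR119 to flag nonselective hits from the GPR151 activator screen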
Starred values were filed as active, the others as inactive; x = no result given; ! = not confirmed by another sample.

SMILES | FBW7 activator | MITF inh | TEAD-YAP block | GPR151 ag | GPR151 confirm | GPR119 ag
COc1ccc(S(=O)(=O)NCCCCCC(=O)O)cc1C(=O)O | 0 | 10 | 0 | 8.8* | 1 | -3
CN1CCN(c2nc(NCCc3ccccc3)c3ccccc3n2)CC1 | 0 | -7 | -2 | 0 | x | x
CC(=O)Nc1ccc(S(=O)(=O)c2ccc(NC(C)=O)c([N+](=O)[O-])c2)cc1[N+](=O)[O-] | 1 | 15 | 5 | 7.5* | 1 | 10
Cc1ccc2c(c1)CC(c1nc3ccc(-c4ccnc(N)n4)cc3o1)CO2 (centres undefined) | 0 | 2 | 3 | -1 | x | x
Cc1ccc(-c2csc(C(C#N)=C3CCCCC3)n2)cc1 | 0 | 2 | -62 | 5.4* | 0 | -10
CC(=O)Nc1ccc(Nc2cc(C)nc(Nc3ccccc3)n2)cc1 | 0 | 6 | -17 | 0 | x | x
CC(=O)c1ccccc1NC(=O)CSc1n[nH]c(N)n1 | 0 | 2 | 8 | 8.0* | 0 | 6
CCOc1cc(C=O)ccc1OCCN1CCOCC1 | 0 | 9 | 10 | -1 | x | x
Cc1ccc2oc(-c3ccc(Cl)c(NC(=O)Cc4ccccc4)c3)nc2c1 | 0 | 5 | 4 | -1 | x | x
C=CCc1ccccc1OCCNCCO | 0 | 3 | 9 | 1 | x | x
Cc1ccc(S(=O)(=O)N2C(=O)CCC2C(=O)O/N=C(\N)c2ccccc2)cc1 (centres undefined) | 0 | 5 | -10 | 8.4* | 0 | -4
C/C(=N/NC(=O)c1n[nH]c2c1CCCC2)c1cccc(O)c1 | 0 | -3 | 23 | 0 | x | x
Cc1ccc(C2=NS(=O)(=O)N(C)C(C(=O)NCc3ccccn3)=C2)cc1 | 0 | 12 | 6 | 6.9* | 0 | -9
Cc1cc(C)c2c(c1)[C@@H]1C=CC[C@@H]1[C@H](c1ccc(C(=O)O)cc1)N2 | 0 | 8 | 17 | -1 | x | x
COc1ccccc1N1CCN(C2CCCN(Cc3ccc4nonc4c3)C2)CC1 (centres undefined) | 0 | 0 | 14 | 8.0* | 1 | -4
COc1ccc(/C=N/NC(=O)c2cc(C(C)(C)C)[nH]n2)cc1O | 0 | 0 | -3 | 1 | x | x
NS(=O)(=O)c1ccc(CCNC(=O)c2cc(-c3ccccc3)nc3ccccc23)cc1 | 0 | -16 | 3 | 6.2* | 1 | 2
CN1CC(=O)N(CCCC(=O)OCc2ccc(C#N)cc2)C1=O | 0 | -1 | -2 | 7.7* | 1 | 7
C=CCNC(=O)c1cc2c(=O)n3cccc(C)c3nc2n(CCCC)c1=N | 0 | 22 | 7 | 3 | x | x
O=C(Nc1ccc2c(c1)OCO2)c1ccccn1 | 0 | -3 | 11 | -10 | x | x
CC(C)(C)c1cc(C(F)(F)F)n2nc(-c3ccccc3)cc2n1 | 0 | 7 | 0 | -1 | x | x
O=C(/C=C\Nc1ccc2c(c1)OCO2)c1ccc(Br)cc1 | 1 | -2 | -75 | 0 | x | x
COCc1cc(CN2CCN3C(=O)[C@H](Cc4ccccc4)NC(=O)[C@H]3C2)ccc1OC | 0 | 4 | 7 | 5.7* | 0 | 5
COc1ccc(C(=O)NCC(=O)OCc2ccc([N+](=O)[O-])cc2)cc1 | 0 | 4 | -3 | 8.1* | 0 | -1
COc1ccccc1C(=O)NC(=S)Nc1ccc(Br)c(C)n1 | 0 | 10 | -3 | 5.2* | 0 | 4
SMILES | FBW7 activator | MITF inh | TEAD-YAP block | GPR151 ag | GPR151 confirm | GPR119 ag
C#CCN1CCc2cc(OC)c(OC)cc2C1C (centres undefined) | 0 | -10 | -10 | 6.4* | 2 | 4
O=[N+]([O-])c1ccc(Oc2ccc(S(=O)(=O)Nc3ccc(F)cc3)cc2)cc1 | 0 | 4 | 36* | 7.5* | 1 | -5
CC(=O)c1nnn(CC(N)=O)c1C | 0 | 5 | -7 | 1 | x | x
CCOc1cc(C=C2C(=O)c3ccccc3C2=O)ccc1OC(C)=O | 0 | 6 | 15 | 10* | -1 | -16
CC(C)c1ccc(-n2cc(-c3ccc(C(=O)N4CCCC4)cn3)cn2)cc1 | 0 | 8 | 19 | 6.2* | 0 | 7
Cc1ccc2sc(NC(=O)/C=C/C(=O)O)nc2c1 | 0 | 11 | 14 | -3 | x | x
CC1CCCC(NCc2c(C(=O)O)n(Cc3ccccc3Cl)c3ccccc23)C1C (centres undefined) | 0 | -6 | 2 | -1 | x | x
CCOC(=O)c1ccccc1NC(=O)CSc1n[nH]c(N)n1 | 0 | 1 | 7 | 0 | x | x
Cc1ccc(O)c2ncccc12 | 0 | 0 | -11 | -1 | x | x
Fc1cccc2sc(Nc3nc(-c4ccccn4)cs3)nc12 | -1 | 19 | 50* | 7.6* | 0 | 0
CC1=CCC2C(=O)N(c3ccc(Oc4ccccc4)cc3)C(=O)C2C1 (centres undefined) | 0 | 11 | 2 | 0 | x | x
O=C(C[n+]1cccc2ccccc21)c1ccccc1 | 0 | 11 | -7 | -3 | x | x
O=c1oc2ccc(Cl)cc2cc1-c1nnc(-c2ccccc2Cl)o1 | 0 | 2 | -1 | 5.6* | 0 | -12
CCCOc1ccc(N2C(=O)CC(NCCC(=O)O)C2=O)cc1 (centres undefined) | 1 | 12 | 2 | 0 | x | x
Cc1nccc2[nH]c(=O)c(C(=O)NCCc3ccccc3)cc12 | 0 | 4 | 9 | 7.3* | 0 | 3
CCN1CCN(C(=S)Nc2ccc3nc(N4CCOCC4)cc(C)c3c2)CC1 | 0 | 1 | -5 | 0 | x | x
CCCn1c(-c2nc(OC)cc(OC)n2)n[nH]c1=S | 0 | -11 | 1 | 7.0* | -1 | -6
O=C(NCCc1ccc(Cl)cc1)C(=O)NCc1ccccc1 | 0 | 9 | 5 | 7.4* | 0 | 16
COCCNS(=O)(=O)c1ccc(OC)c(I)c1 | 0 | -10 | 3 | 9.4* | 1 | 9
CC(=O)Oc1ccc(/C=C2\N=C(c3cccc(C)c3)OC2=O)cc1OC(C)=O | 0 | 0 | 2 | 7.6* | 2 | 1
O=C1N=c2ccccc2=C1c1sc(Nc2cccnc2)nc1O | 0 | 7 | 8 | -1 | x | x
O=C(NCCOCc1ccc(Cl)cc1)c1cncc(Br)c1 | 0 | 5 | -4 | 1 | x | x
COc1cccc(C2CC(=O)NC3=C2C(=O)CC(c2ccccc2Cl)C3)c1 (centres undefined) | 0 | 15 | 4 | 0 | x | x
